These results are taken from ChEMBL document CHEMBL2218924, “A broad activity screen in support of a chemogenomic map for kinase signalling research and drug discovery” (Biochem J, 2013).

In test [1] the target is MAP kinase-activated protein kinase 3 (Homo sapiens) (UniProt Q16644). The following applies: at 10 µM.
The target of test [2] is Serine/threonine-protein kinase MARK1 (Homo sapiens) (UniProt Q9P0L2). The following applies: at 1 µM.
Test [3] has the same target. The settings on record: at 10 µM.
The target of test [4] is Dual specificity mitogen-activated protein kinase kinase 1 (Homo sapiens) (UniProt Q02750). The following applies: at 1 µM.
Chain of Dual specificity mitogen-activated protein kinase kinase 1 (Homo sapiens) (Q02750 whole entry): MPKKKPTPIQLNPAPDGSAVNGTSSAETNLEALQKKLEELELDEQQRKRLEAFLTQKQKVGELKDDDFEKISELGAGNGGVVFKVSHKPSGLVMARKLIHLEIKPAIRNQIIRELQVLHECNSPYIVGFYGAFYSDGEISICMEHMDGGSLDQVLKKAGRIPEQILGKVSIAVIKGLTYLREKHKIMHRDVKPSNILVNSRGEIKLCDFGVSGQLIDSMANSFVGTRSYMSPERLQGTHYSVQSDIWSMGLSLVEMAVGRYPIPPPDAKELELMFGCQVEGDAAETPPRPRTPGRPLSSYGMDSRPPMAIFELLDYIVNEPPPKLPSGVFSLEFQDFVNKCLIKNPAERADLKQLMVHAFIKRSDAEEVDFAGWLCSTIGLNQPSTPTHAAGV
The target is the same in test [5]. The following applies: at 10 µM.
Test [6] concerns the target Maternal embryonic leucine zipper kinase (Homo sapiens) (UniProt Q14680). The following applies: at 1 µM.
Test [7] has the same target. The settings on record: at 10 µM.
In test [8] the target is MAP kinase-activated protein kinase 2 (Homo sapiens) (UniProt P49137). The settings on record: at 10 µM.
Chain of MAP kinase-activated protein kinase 2 (Homo sapiens) (P49137 whole entry, looked up): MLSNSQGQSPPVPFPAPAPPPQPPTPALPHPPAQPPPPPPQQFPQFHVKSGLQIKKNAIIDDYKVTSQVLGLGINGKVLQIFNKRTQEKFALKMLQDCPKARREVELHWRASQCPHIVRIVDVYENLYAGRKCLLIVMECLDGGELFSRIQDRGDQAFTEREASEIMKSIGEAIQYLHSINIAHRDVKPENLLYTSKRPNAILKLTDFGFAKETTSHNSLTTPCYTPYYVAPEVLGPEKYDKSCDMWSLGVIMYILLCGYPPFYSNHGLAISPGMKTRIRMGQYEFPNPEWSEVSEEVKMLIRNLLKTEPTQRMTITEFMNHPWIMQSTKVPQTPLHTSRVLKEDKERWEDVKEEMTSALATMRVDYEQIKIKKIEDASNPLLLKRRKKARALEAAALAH
Test [9] has as its target Misshapen-like kinase 1 (Homo sapiens) (UniProt Q8N4C8). The following applies: at 1 µM.
For test [10] the target is unchanged. The settings on record: at 10 µM.

Structures are written as SMILES.

Chain of Serine/threonine-protein kinase MARK1 (Homo sapiens) (Q9P0L2 whole entry, looked up): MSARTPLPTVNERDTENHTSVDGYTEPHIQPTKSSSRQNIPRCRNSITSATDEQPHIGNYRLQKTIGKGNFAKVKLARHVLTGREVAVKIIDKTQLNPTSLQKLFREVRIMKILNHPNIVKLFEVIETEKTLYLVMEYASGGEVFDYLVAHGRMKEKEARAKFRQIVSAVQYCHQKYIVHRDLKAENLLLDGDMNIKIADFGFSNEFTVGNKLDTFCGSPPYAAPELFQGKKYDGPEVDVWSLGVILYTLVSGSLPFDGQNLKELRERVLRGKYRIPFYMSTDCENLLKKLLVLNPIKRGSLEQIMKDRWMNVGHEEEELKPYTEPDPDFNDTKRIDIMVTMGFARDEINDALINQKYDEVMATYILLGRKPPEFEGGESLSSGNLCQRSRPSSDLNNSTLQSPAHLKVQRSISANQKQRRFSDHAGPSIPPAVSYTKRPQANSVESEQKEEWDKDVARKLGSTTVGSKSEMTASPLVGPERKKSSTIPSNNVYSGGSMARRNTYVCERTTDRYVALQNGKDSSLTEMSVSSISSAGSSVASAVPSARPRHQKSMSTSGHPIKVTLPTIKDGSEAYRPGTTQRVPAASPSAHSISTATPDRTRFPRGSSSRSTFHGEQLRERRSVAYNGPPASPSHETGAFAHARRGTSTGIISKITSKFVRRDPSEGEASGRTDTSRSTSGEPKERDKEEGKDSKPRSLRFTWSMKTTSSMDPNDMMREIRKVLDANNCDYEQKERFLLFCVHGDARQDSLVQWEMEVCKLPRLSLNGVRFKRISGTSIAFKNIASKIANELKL
Chain of Misshapen-like kinase 1 (Homo sapiens) (Q8N4C8 whole entry, looked up): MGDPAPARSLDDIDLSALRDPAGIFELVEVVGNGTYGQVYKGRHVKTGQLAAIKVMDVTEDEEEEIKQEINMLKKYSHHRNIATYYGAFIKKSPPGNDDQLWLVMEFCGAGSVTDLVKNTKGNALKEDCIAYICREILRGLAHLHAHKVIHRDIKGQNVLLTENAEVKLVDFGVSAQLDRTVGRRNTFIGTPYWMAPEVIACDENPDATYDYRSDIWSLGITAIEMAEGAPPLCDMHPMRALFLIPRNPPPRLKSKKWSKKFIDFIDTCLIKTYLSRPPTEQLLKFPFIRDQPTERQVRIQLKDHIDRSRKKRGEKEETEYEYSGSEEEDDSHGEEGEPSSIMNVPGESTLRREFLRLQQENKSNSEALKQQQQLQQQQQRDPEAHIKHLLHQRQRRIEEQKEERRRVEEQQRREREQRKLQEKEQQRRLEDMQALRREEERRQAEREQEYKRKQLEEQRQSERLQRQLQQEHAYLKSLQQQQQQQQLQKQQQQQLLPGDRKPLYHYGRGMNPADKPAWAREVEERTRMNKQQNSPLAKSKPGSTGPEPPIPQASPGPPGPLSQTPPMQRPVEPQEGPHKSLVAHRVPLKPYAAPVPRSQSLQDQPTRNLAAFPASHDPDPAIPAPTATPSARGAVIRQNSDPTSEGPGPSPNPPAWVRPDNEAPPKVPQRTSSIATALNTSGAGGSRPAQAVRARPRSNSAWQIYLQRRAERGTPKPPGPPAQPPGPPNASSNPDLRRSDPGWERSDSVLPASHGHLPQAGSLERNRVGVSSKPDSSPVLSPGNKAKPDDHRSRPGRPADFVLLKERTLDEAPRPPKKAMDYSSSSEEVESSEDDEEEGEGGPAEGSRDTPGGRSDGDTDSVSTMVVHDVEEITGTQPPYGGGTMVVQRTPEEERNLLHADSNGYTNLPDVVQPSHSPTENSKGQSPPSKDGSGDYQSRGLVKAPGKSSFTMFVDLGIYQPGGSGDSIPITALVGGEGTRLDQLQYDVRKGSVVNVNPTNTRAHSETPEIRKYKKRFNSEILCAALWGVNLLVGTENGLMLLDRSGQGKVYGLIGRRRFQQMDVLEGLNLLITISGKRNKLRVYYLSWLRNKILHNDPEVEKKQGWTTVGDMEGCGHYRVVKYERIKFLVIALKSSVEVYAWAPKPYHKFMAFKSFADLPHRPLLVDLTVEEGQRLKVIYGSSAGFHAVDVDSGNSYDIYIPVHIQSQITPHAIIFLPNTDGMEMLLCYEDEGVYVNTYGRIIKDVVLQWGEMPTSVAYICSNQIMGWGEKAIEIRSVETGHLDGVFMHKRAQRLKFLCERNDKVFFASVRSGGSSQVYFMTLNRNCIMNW
Chain of Maternal embryonic leucine zipper kinase (Homo sapiens) (Q14680 whole entry, looked up): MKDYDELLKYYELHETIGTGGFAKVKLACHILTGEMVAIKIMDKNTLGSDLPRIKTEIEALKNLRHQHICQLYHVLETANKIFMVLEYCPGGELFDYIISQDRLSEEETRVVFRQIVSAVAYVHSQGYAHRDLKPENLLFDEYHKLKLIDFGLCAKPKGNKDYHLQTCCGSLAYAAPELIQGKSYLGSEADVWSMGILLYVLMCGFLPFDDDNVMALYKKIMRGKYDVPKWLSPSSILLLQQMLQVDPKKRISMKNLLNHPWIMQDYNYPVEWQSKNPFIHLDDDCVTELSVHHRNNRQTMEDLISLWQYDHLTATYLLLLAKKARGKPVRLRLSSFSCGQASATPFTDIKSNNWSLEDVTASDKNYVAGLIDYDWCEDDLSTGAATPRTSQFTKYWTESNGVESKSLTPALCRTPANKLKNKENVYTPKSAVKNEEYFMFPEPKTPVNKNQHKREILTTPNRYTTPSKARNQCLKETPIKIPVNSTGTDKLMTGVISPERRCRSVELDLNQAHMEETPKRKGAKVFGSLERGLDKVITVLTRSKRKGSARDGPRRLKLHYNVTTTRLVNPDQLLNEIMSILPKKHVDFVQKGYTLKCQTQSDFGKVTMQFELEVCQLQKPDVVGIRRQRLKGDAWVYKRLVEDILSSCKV
Chain of MAP kinase-activated protein kinase 3 (Homo sapiens) (Q16644 whole entry, looked up): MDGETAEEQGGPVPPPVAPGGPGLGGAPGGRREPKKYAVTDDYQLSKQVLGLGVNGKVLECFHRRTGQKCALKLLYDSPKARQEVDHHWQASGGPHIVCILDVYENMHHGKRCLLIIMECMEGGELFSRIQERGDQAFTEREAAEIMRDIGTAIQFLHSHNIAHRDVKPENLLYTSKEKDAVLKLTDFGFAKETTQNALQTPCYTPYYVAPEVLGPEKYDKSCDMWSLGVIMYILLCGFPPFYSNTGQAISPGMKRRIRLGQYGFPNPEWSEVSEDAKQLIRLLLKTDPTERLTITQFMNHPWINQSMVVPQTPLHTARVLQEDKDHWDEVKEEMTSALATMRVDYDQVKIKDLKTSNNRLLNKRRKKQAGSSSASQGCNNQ

On to `Nc1n[nH]c2nc3ccccc3nc12`, for which the residual activity in test [1] was determined as 94%; in [2], 75%; in test [3] it was 74%; in test [4], 87%; in [5] it was 85%; in test [6], 97%. Further, the residual activity in test [7] turned out to be 70%.
With `CCCC(=O)Oc1ccc2[nH]c(C(=O)c3cc4ccccc4[nH]3)cc2c1`, the residual activity was 87% in test [8]; 94% in test [1]; 80% in test [2]; 84% in [3]; 93% in [4]; 100% in test [5]. Further, the residual activity in test [6] was 88%; in test [7], 87%; in [9] it was 82%; in test [10], 82%.
Take `CCCCc1c(-c2ccc(OC)cc2)[nH]c2nccnc12`: the residual activity stood at 109% in test [8]; 109% in test [1]; 78% in test [2]; 76% in test [3]; 140% in test [4]; 112% in [5]. Moreover, the residual activity in test [6] amounted to 74%; in [7] it was 75%; in [9], 104%.
For `O=C(CCCc1ccc(-c2ccccc2F)cc1)Nc1ccc(O)cc1`, the residual activity came to 76% in test [8]; 102% in [2]; 94% in test [3]; 103% in [4]; 111% in test [5]; 100% in [6]. Further, the values for the residual activity in test [7], in [9] and in test [10] were 77%, 111% and 102%, respectively.
With `CC(C)(C)c1nc2c3ccc(F)cc3c3c(=O)[nH]ccc3c2[nH]1`, the residual activity stood at 62% in test [8]; 29% in test [2]; 14% in [3]; 66% in test [4]; 20% in test [5]; 2% in test [6]. The residual activity in [7] amounted to 2%; in test [9], 81%; in test [10], 78%.
For the molecule `O=C(c1cc2cc(O)ccc2[nH]1)c1cc2cc(O)ccc2[nH]1`, the residual activity is 51% in test [8]; 40% in [2]; 5% in test [3]; 80% in [4]; 26% in test [5]; 27% in test [6]. Further, the values for the residual activity in test [7], in test [9] and in test [10] were 3%, 21% and 4%, respectively.
On to `Nc1ncnc2[nH]nc(Nc3ccc(F)cc3)c12`, for which the residual activity in test [8] came out at 95%; in test [1], 112%; in test [3], 69%; in test [4] it was 60%; in [5], 23%; in [7], 51%. For the same molecule, the residual activity in test [10] stood at 48%.
Consider `O=C(NC(NC(=S)Nc1ccc(F)c([N+](=O)[O-])c1)C(Cl)(Cl)Cl)C(c1ccccc1)c1ccccc1` (stereo not given), for which the residual activity amounted to 78% in test [8]; 96% in test [2]; 80% in [3]; 76% in test [6]; 76% in test [7].
Regarding `CC(C)[C@H](CO)Nc1nc(Nc2cc(N)cc(Cl)c2)c2ncn(C(C)C)c2n1`, the residual activity stood at 117% in [8], 92% in [2], 38% in test [3] and 73% in test [10].
As for `O=C1NC(=O)c2c1c1c3ccccc3[nH]c1n1cncc21`, the residual activity in [8] came to 89%; in test [1], 82%; in test [2], 25%; in test [3] it was 21%; in test [4], 59%; in test [5] it was 67%. In addition, the residual activity in test [6] turned out to be 27%; in [7] it was 10%; in test [9], 77%; in [10], 45%.
For the molecule `O=C1C(Cl)=C(N2C(=O)CCC2=O)C(=O)c2ccccc21`, the residual activity in [8] came out at 87%; in test [1], 100%; in [2] it was 82%; in test [3] it was 81%; in test [5], 67%; in test [7] it was 70%.
As to `Cn1sc(=O)n(Cc2ccccc2)c1=O`, the residual activity in test [8] was 93%; in test [2], 76%; in test [3], 70%; in test [4], 96%; in test [6] it was 88%; in test [7] it was 65%. In addition, the residual activity came out at 96% in test [9] and 91% in test [10].
For the molecule `O=C(O)/C=C/c1cc(Br)c(Br)c(Br)c1Br`, the residual activity amounted to 79% in test [8]; 82% in test [1]; 104% in test [2]; 82% in [3]; 106% in test [4]; 65% in test [5]. Moreover, the residual activity in [6] was 82%; in test [7], 80%; in [9] it was 105%; in test [10], 87%.
Turning to `Cc1cc(C)c(/C=C2\C(=O)Nc3ccccc32)[nH]1`, the residual activity in [8] is 103%; in test [1], 101%; in test [2], 65%; in test [3], 20%; in test [4] it was 41%; in test [5] it was 31%. The results for the residual activity in test [9] and in test [10] were 71% and 58%, respectively.
For the molecule `O=C1Cc2c([nH]c3ccc([N+](=O)[O-])cc23)-c2ccccc2N1`, the residual activity was 50% in [8]; 53% in test [1]; 34% in test [2]; 28% in [3]; 103% in [4]; 129% in test [5]. The residual activity stood at 81% in [6], 64% in test [7], 60% in test [9] and 36% in [10].
Turning to `CN([C@@H](Cc1ccc(OS(=O)(=O)c2cccc3cnccc23)cc1)C(=O)N1CCN(c2ccccc2)CC1)S(=O)(=O)c1cccc2cnccc12`, the values for the residual activity in test [1], in [2] and in test [3] were 78%, 99% and 98%, respectively.
As for `O=C1Nc2ccc(Cl)cc2/C1=C/c1cc(Cl)c(O)c(Cl)c1`, the residual activity amounted to 71% in [8]; 61% in test [1]; 69% in test [2]; 35% in test [3]; 99% in [4]; 49% in test [5]. The residual activity in test [6] was 60%; in [7] it was 46%; in test [9] it was 35%; in test [10], 35%.
On to `CN(C)S(=O)(=O)c1ccc2c(c1)/C(=C/c1cc3c([nH]1)CCCC3)C(=O)N2`, for which the residual activity stood at 92% in test [8]; 92% in test [1]; 24% in test [2]; 17% in test [3]; 83% in test [5]; 95% in [7]. The residual activity in test [9] was 124%; in [10], 97%.
Take `Nc1ncnc2c1c(-c1ccc(Oc3ccccc3)cc1)cn2C1CCCC1`: the residual activity in test [8] was found to be 77%; in [1], 84%; in test [2], 74%; in [3], 54%; in test [4], 48%; in test [5] it was 24%. In addition, the residual activity came out at 72% in test [6], 31% in [7], 93% in test [9] and 82% in [10].
As to `O=c1cc(N2CCOCC2)oc2c1ccc1ccccc12`, the residual activity in [8] was determined as 87%; in test [1] it was 109%; in test [2], 93%; in test [3] it was 89%; in [5] it was 92%; in test [6], 92%. The figures for the residual activity in test [7], in [9] and in test [10] were 91%, 102% and 110%, respectively.
For the molecule `O=C(c1ccccc1)c1ccc(N2CCOCC2)cc1O`, the residual activity in test [8] came out at 89%; in test [1] it was 93%; in test [2], 93%; in test [3] it was 83%; in [4], 80%; in test [5], 90%. In addition, the residual activity in test [6] turned out to be 85%; in test [7], 65%; in test [9], 85%; in test [10], 60%.
In the case of `O=c1cc(N2CCNCC2)oc2c(-c3ccccc3)cccc12`, the residual activity in test [8] was found to be 85%; in test [1] it was 89%; in [2] it was 82%; in test [3], 89%; in test [4] it was 99%; in [5] it was 89%. Besides, the residual activity in test [6] came to 80%; in test [7], 78%; in [9], 104%; in test [10], 99%.
As to `N#C/C(=C\c1ccc(O)c(O)c1)C(=O)NCc1ccccc1`, the residual activity in [8] stood at 77%; in test [2], 85%; in test [3] it was 88%; in test [6] it was 80%; in [7], 72%; in [10], 84%.
As to `CSc1nc(-c2ccc(F)cc2)c(-c2ccnc(NC(C)c3ccccc3)c2)[nH]1` (stereo not given), the residual activity was 98% in test [8]; 94% in test [2]; 76% in test [3]; 88% in [6]; 61% in test [7]; 59% in [10].
Regarding `O=C1NC(=O)C(c2cn(CCCO)c3ncccc23)=C1c1cnccn1`, the residual activity in test [8] was 93%; in test [1], 100%; in test [2], 81%; in [3] it was 79%; in [6], 78%; in test [7], 68%.
For the molecule `NCCNc1ncc(C(N)=O)c(Nc2cccc(C(F)(F)F)c2)n1`, the residual activity turned out to be 49% in test [8]; 72% in test [1]; 72% in test [2]; 30% in test [3]; 73% in test [4]; 25% in test [5].
